Laboratory results published in PubChem BioAssay (EPA / NIEHS).
The source made the active and inactive calls. Rule for the calls: active = hit-call score of the fitted dose curve at least 0.9, where 1 is the maximum; inactive = score below 0.9.

These compounds were tested on Intercellular Adhesion Molecule 1 (ICAM1), ICAM1 (gene 3383) (assay: BSK_3C_ICAM1: BioMAP Diversity Plus: 3C Assay for Intercellular Adhesion Molecule 1 (ICAM1) Biomarker Activity (AID 2283003)). Settings: primary human endothelial cells (HUVEC); actives raise or lower the signal.
Procedure: BSK_3C is a cell-based, multiplexed-readout assay that uses umbilical vein endothelium, a human vascular primary cell, with measurements taken at 24 hours after chemical dosing in a 96-well plate.BSK_3C_ICAM1 is an assay component measured in the BSK_3C assay. It measures ICAM-1 antibody related to regulation of gene expression using ELISA technology.Data from the assay component BSK_3C_ICAM1 was analyzed into 1 assay endpoint. This assay endpoint, BSK_3C_ICAM1, was analyzed with bidirectional fitting relative to DMSO as the negative control and baseline of activity. Using a type of binding reporter, gain or loss-of-signal activity can be used to understand changes in the signaling as they relate to the gene ICAM1. Furthermore, this assay endpoint can be referred to as a primary readout, because this assay has produced multiple assay endpoints where this one serves a signaling function. To generalize the intended target to other relatable targets, this assay endpoint is annotated to the cell adhesion molecules intended target family, where the subfamily is Immunoglobulin CAM.
The levels of cell surface (or secreted, indicated by the prefix "s") biomarker endpoints were measured by ELISA. Overt cytotoxicity to cells in confluent adherent cultures (all systems other than the BT system) was assessed by measuring total protein levels using sulforhodamine B (SRB) staining in parallel cultures at the time of biomarker measurements, indicated as SRB endpoints. For proliferation assays for adherent cell types, individual cell types are cultured at sub-confluence and relative cell numbers quantified by SRB staining at time points optimized for each system (48 h: 3C and CASM3C systems; 72 h: BT and HDF3CGF systems; 96 h: SAg system). SRB was performed by staining cells with 0.1% SRB after fixation with 10% TCA and reading wells at 560 nm.Viability and proliferation of PBMC (T cells) was quantified by Alamar Blue reduction for the SAg and BT systems. For PBMC viability (referred to as PBMC Cytotoxicity within the assay endpoint names), cells were plated (75,000/well in a 96-well plate) and then chemical samples added for 1 h before addition of activators, SEB and TSST-1 (20 ng/mL final concentration each). Cells were incubated for 90 h. Then, Alamar Blue (20 uL/well) (Invitrogen, Cat DAL1100) was added for 6 h, and the plates were read with a fluorescence microplate reader at 546/580 nm (excitation/emission). For PBMC proliferation, cells were plated and activated as above but incubated for only 16 h prior to addition of Alamar Blue. Plates were read after 6 h.
In the case of O=C(O)c1ccc2c(c1)nc(C(=O)NC1CCN(C3CC3)CC1)n2Cc1cc(-c2ccc(Cl)s2)on1, the outcome is reported as “inactive”.
With CCCC(CCC)C(=O)O the outcome was “inactive”.
For CC[C@H](C)C(=O)O[C@H]1C[C@H](O)C=C2C=C[C@H](C)[C@H](CC[C@@H](O)C[C@@H](O)CC(=O)O)[C@H]21, the outcome was “inactive”.
For CCCCC(CC)C(=O)OCCOCCOCCOC(=O)C(CC)CCCC (stereo not given), the outcome was “inactive”.
CC(C)CCCCCCOC(=O)C1CCCCC1C(=O)OCCCCCCC(C)C (stereo not given) was tested, and the outcome was “inactive”.
O=S(=O)(O)c1ccc(N=Nc2c(O)ccc3cc(S(=O)(=O)O)ccc23)cc1 was tested, and the outcome was “inactive”.
With OCc1c[nH]c2ccccc12 the outcome was “inactive”.
CC(C)C(=O)Nc1ccc([N+](=O)[O-])c(C(F)(F)F)c1 was tested, and the outcome was “inactive”.
With CCCCN1C(=O)[C@@H]([C@H](O)C2CCCCC2)NC(=O)C12CCN(Cc1ccc(Oc3ccc(C(=O)O)cc3)cc1)CC2 the outcome was “inactive”.
With NNC(=O)c1ccncc1 the outcome was “inactive”.
c1ccc2cc3ccccc3cc2c1 was tested, and the outcome was “inactive”.
Cc1cccc(O)c1C was tested, and the outcome was “inactive”.
O=C(O)c1cccc(C[C@@H]2COc3ccc(OCc4nc5cc(F)ccc5s4)cc3[C@@H]2O)c1 was tested, and the outcome was “inactive”.
With CC1(C)C(=O)N(Cl)C(=O)N1Cl the outcome was “inactive”.
With FC(F)(F)C(F)(F)C(F)(F)C(F)(F)C(F)(F)C(F)(F)I the outcome was “inactive”.
With OCCNCCO the outcome was “inactive”.
In the case of C=CCc1cc(S(=O)(=O)c2ccc(O)c(CC=C)c2)ccc1O, the AC50 is reported as 29.3 µM (active).
With CCOc1ccc2[nH]cc(C(=O)NCc3ccccc3)c(=O)c2n1 the outcome was “inactive”.
With CC(C)c1nnc2ccc(-c3ocnc3-c3cc(F)ccc3F)cn12 the outcome was “inactive”.
c1ccc(C(O[C@@H]2CCCN(CCc3ccc4c(c3)OCO4)C2)c2ccccc2)cc1 was tested, and the outcome was “inactive”.
For NC(N)=O, the outcome was “inactive”.
For C=CN1CCCC1=O, the outcome was “inactive”.
With O=c1[nH]cnc2c1ncn2[C@H]1CC[C@@H](CO)O1 the outcome was “inactive”.
In the case of Cc1ncc([C@@H](CCCCCCc2ccc3c(n2)NCCC3)CC(=O)O)cn1, the outcome is reported as “inactive”.
For O=C(O)c1cccc(C(=O)O)c1, the outcome was “inactive”.
For Cc1nc(-c2ccccn2)ncc1C(=O)Nn1cc(C)c2cc(F)ccc21, the outcome was “inactive”.
For Nc1ccn([C@@H]2O[C@H](CO)[C@@H](O)[C@@H]2O)c(=O)n1, the outcome was “inactive”.
For CCCCOC(=O)c1ccccc1, the outcome was “inactive”.
With O=C1CN(N=Cc2ccc([N+](=O)[O-])o2)C(=O)N1 the outcome was “inactive”.
With S=P(N1CC1)(N1CC1)N1CC1 the outcome was “inactive”.
With CC(C)CC(C)O (stereo not given) the outcome was “inactive”.
For CCCOc1ccc(S(=O)(=O)N2CCN(CC)CC2)cc1-c1nc2c(CC)n(Cc3ccccn3)nc2c(=O)[nH]1, the outcome was “inactive”.
In the case of CCCCCCCCCCCCCCCCOS(=O)(=O)O, the outcome is reported as “inactive”.
In the case of OCCOCCOCCO, the outcome is reported as “inactive”.
For CCc1cccc(CC)c1N, the outcome was “inactive”.
For CCCCCCCCCCCCCCO, the AC50 was 35.5 µM (active).
With CCCCCCOC(=O)CC(CC(=O)OCCCCCC)(OC(=O)CCC)C(=O)OCCCCCC the outcome was “inactive”.
O=C(O)[C@H](O)[C@@H](O)C(=O)O was tested, and the outcome was “inactive”.
For CCCCCCCCCC, the outcome was “inactive”.
With OC[C@H]1O[C@@H]2O[C@H]3[C@H](O)[C@@H](O)[C@@H](O[C@H]4[C@H](O)[C@@H](O)[C@@H](O[C@H]5[C@H](O)[C@@H](O)[C@@H](O[C@H]6[C@H](O)[C@@H](O)[C@@H](O[C@H]7[C@H](O)[C@@H](O)[C@@H](O[C@H]1[C@H](O)[C@H]2O)O[C@@H]7CO)O[C@@H]6CO)O[C@@H]5CO)O[C@@H]4CO)O[C@@H]3CO the outcome was “inactive”.
